Records with an inconclusive call do not appear. Active and inactive are the calls of the source. Calls follow the shape of the dose curve; as a rule, active = well fitted cell-killing curve with a large enough effect; inconclusive = small, poorly fitted or top-dose-only effect, or effect the other way; inactive = no such curve, though single readings can be large or run the other way.
% is scaled to controls: 0 for no effect and ±100 for the full control effect; potency is read from the fitted curve at half-maximal effect.

This assay has as its system CASKI. Put plainly: Confirmatory qHTS for gynecologic anti-cancer compounds from libraries of approved drugs and bioactive compounds. Also: nearly all actives have a fitted effect of over 55% in size. As to conditions: gynecologic cancer cell panel viability, ATPlite luminescence, 48 h; series mostly up to 57.6 µM. In short, it runs like this: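 Cells (1,000/well) plated 16 h, then exposed 48 h at 37 °C to 11 concentrations (1:3) from 57.5 uM to 0.977 nM. Viability by ATPlite luminescence after 15 min; IC50 derived, with HEK 293T used for selectivity index.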
Background: In qHTS, concentration-response curves come from the screen itself.
On to `Cc1[nH]c2ccccc2c1CCNCc1ccc(/C=C/C(=O)NO)cc1`, for which the Potency is 0.611 µM (active).

Regarding `Cn1cnc([N+](=O)[O-])c1Sc1ncnc2nc[nH]c12`, the Potency was 6.85 µM (active).

Regarding `Oc1cn2c(n1)Nc1ccc(Cl)c(Cl)c1C2`, the Potency result was “inactive”.

`CC(=O)c1cnc2ccc(-c3cc(Cl)c(O)c(Cl)c3)nc2c1NC1CCC(CN(C)C)CC1` (stereo not drawn): the Potency is 0.559 µM (active).

With `CCc1nc(C(N)=O)c(Nc2ccc(N3CCC(N4CCN(C)CC4)CC3)c(OC)c2)nc1NC1CCOCC1`, the Potency is 11.9 µM (active).

As for `O=C1N(c2ccccc2)c2ccccc2C1(Cc1ccncc1)Cc1ccncc1`, the Potency entry was “inactive”.

On to `CNC1CCC(N(Cc2cccc(-c3ccncc3)c2)C(=O)c2sc3ccccc3c2Cl)CC1` (stereo not drawn), for which the Potency is 34.3 µM (active).

Consider `CNC(=O)c1ccccc1Nc1nc(Nc2ccc(N3CCOCC3)cc2OC)ncc1Cl`, for which the Potency was 6.11 µM (active).

For the molecule `CC(Oc1cc(-n2cnc3ccc(CN4CCN(C)CC4)cc32)sc1C(N)=O)c1ccccc1C(F)(F)F` (stereo not drawn), the Potency is 13.7 µM (active).

On to `C=CC(=O)Nc1cccc(Oc2nc(Nc3ccc(N4CCN(C)CC4)cc3)ncc2Cl)c1`, for which the Potency is 10.9 µM (active).

For `Nc1ccccc1NC(=O)c1ccc(CNC(=O)OCc2cccnc2)cc1`, the Potency was 15.3 µM (active).

`COCCOc1ccc2c(c1)ncn2-c1ccc2cccc(N3CCC(N)CC3)c2n1`: the Potency is 27.3 µM (active).

Turning to `CCC1C(=O)N(C)c2cnc(Nc3ccc(C(=O)NC4CCN(C)CC4)cc3OC)nc2N1C1CCCC1` (stereo not drawn), the Potency is 6.85 µM (active).

As to `O=C1Cc2cc(CCN3CCN(c4nsc5ccccc45)CC3)c(Cl)cc2N1`, the Potency entry is “inactive”.

In the case of `Cc1ccc(C(=O)Nc2ccc(CN3CCN(C)CC3)c(C(F)(F)F)c2)cc1C#Cc1cnc2cccnn12`, the Potency was 21.7 µM (active).

On to `CCC1C(=O)N(C)c2cnc(Nc3ccc(C(=O)NC4CCC(N5CCN(CC6CC6)CC5)CC4)cc3OC)nc2N1C(C)C` (stereo not drawn), for which the Potency was 6.11 µM (active).

In the case of `COc1cc2c(Oc3ccc(-c4cnc(Nc5ccc(F)cc5)n(C)c4=O)cc3F)ccnc2cc1OCCCN1CCOCC1`, the Potency result was “inactive”.

As to `Cc1cnc(Nc2cccc(CN3CCOCC3)c2)nc1Nc1cccc(S(=O)(=O)NC(C)(C)C)c1`, the Potency is 15.3 µM (active).

Regarding `Cc1nc(Nc2ncc(C(=O)Nc3c(C)cccc3Cl)s2)cc(N2CCN(CCO)CC2)n1`, the Potency was 0.109 µM (active).

Regarding `CC(=O)O[C@H]1C(=O)[C@@]2(C)[C@H]([C@H](OC(=O)c3ccccc3)[C@]3(O)C[C@H](OC(=O)[C@H](O)[C@@H](NC(=O)c4ccccc4)c4ccccc4)C(C)=C1C3(C)C)[C@]1(OC(C)=O)CO[C@@H]1C[C@@H]2O`, the activity change, negative = viability loss was -4.63% [at 10.7 µM] (inactive).

For `COc1cc(F)c(F)c(Nc2ccc(I)cc2F)c1NS(=O)(=O)C1(CC(O)CO)CC1` (stereo not drawn), the Potency result was “inactive”.

`O=C(NOCC1CC1)c1ccc(F)c(F)c1Nc1ccc(I)cc1Cl`: the Potency was 21.7 µM (active).

`CCS(=O)(=O)c1cccc(-c2cc(C(=O)NC3CCN(C)CC3)c(C)c3[nH]c4ncc(C)cc4c23)c1`: the Potency was 4.76 µM (active).

With `CNC(=O)c1ccccc1Sc1ccc2c(/C=C/c3ccccn3)n[nH]c2c1`, the Potency was 13.7 µM (active).

For `COc1c(C)c2c(c(O)c1C/C=C(\C)CCC(=O)O)C(=O)OC2`, the Potency result is “inactive”.

Regarding `CC(C)C[C@H](NC(=O)[C@H](Cc1ccccc1)NC(=O)c1cnccn1)B(O)O`, the Potency is 0.0343 µM (active).

Take `CC(C)c1nn(-c2c(Cl)cccc2Cl)c2nc(Cc3ccc(OCCO)cc3)[nH]c(=O)c12`: the Potency is 0.137 µM (active).

For the molecule `Cn1c(=O)c(F)c(Nc2ccc(I)cc2F)c2c(=O)n(CC(O)CO)cnc21` (stereo not drawn), the Potency was 24.3 µM (active).

Consider `CN1C(=O)C(Cc2c[nH]c3ccccc23)NC1=S` (stereo not drawn), for which the Potency entry was “inactive”.

On to `CN(C[C@@H]1COCCO1)S(=O)(=O)Nc1ccc2ccc3ncc(-c4cnn(C)c4)cc3c(=O)c2c1`, for which the Potency result was “inactive”.

For the molecule `COc1ccccc1N1CCN(CC(O)COc2cccc3ccccc23)CC1` (stereo not drawn), the Potency result is “inactive”.

In the case of `Nc1nccc(Oc2ccc(NC(=O)c3c[nH]cc(-c4ccc(F)cc4)c3=O)cc2F)c1Cl`, the Potency was 12.2 µM (active).

For the molecule `Cc1ccccc1C(OCCN(C)C)c1ccccc1` (stereo not drawn), the Potency entry was “inactive”.

Values taken from PubChem BioAssay AID1345085 (National Center for Advancing Translational Sciences (NCATS), 2018).
